PubChem BioAssay (NCATS)
Inconclusive results are not listed. Active and inactive are the calls of the source. Calls come from the whole dose curve; as a rule, active = well fitted inhibition curve with a large enough effect; inconclusive = small, poorly fitted or top-dose-only effect; inactive = flat fitted curve, though single readings scatter.

Tests used:
Assay in all cases: qHTS profiling for inhibitors of Plasmodium falciparum proliferation (AID 504749); note: nearly all actives have a fitted effect of over 60% in size
Conditions in all cases: P. falciparum in erythrocytes, SYBR Green DNA, 72 h; series mostly up to 28.7 µM
[1] = test system: AS120
Procedure, shortened: (§1)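 P. falciparum-infected erythrocytes (0.3% parasitemia, 2.5% hematocrit final) were exposed to compounds for 72 h at 37 C in 5% CO2, then lysed with SYBR Green buffer overnight at room temperature; parasite DNA fluorescence was normalized to artemisinin and DMSO controls.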

[2] = test system: ATS189
Procedure, shortened: as §1

[3] = test system: ATS95
Procedure, shortened: as §1

[4] = test system: C2A
Procedure, shortened: as §1

[5] = test system: CP185
Procedure, shortened: as §1

[6] = test system: CP191
Procedure, shortened: as §1

[7] = test system: CP194
Procedure, shortened: as §1

[8] = test system: CP201
Procedure, shortened: as §1

[9] = test system: CP203
Procedure, shortened: as §1

[10] = test system: CP211
Procedure, shortened: as §1

[11] = test system: CP215
Procedure, shortened: as §1

[12] = test system: CP217
Procedure, shortened: as §1

[13] = test system: CP237
Procedure, shortened: as §1

[14] = test system: CP238
Procedure, shortened: as §1

[15] = test system: CP247
Procedure, shortened: as §1

[16] = test system: CP250
Procedure, shortened: as §1

[17] = test system: CP252
Procedure, shortened: as §1

[18] = test system: CP256
Procedure, shortened: as §1

[19] = test system: CP260
Procedure, shortened: as §1

[20] = test system: CP192
Procedure, shortened: as §1

Measured: Potency
Potency is the fitted concentration of half-maximal effect.

C#C[C@]1(OC(C)=O)CC[C@H]2[C@@H]3CCC4=C[C@@H](OC(C)=O)CC[C@@H]4[C@H]3CC[C@@]21C
not listed: [20]
inactive: all other assays above

CN1CCC(=C2c3ccccc3Sc3ccccc32)CC1
active: [1] 12.6 µM | [2] 7.94 µM | [3] 11.2 µM | [4] 11.2 µM | [5] 8.91 µM | [7] 10.7 µM | [10] 13.5 µM | [11] 9.53 µM | [12] 11.2 µM | [13] 8.91 µM | [14] 11.2 µM | [15] 7.94 µM | [16] 11.2 µM | [17] 7.08 µM | [18] 11.2 µM | [19] 8.91 µM

COc1ccc(CN2CCN(C(c3ccc(F)cc3)c3ccc(F)cc3)CC2)c(OC)c1OC
active: [1] 7.08 µM | [2] 10 µM | [3] 12.6 µM | [4] 12.6 µM | [5] 10 µM | [6] 7.94 µM | [7] 15.1 µM | [8] 15.1 µM | [9] 13.5 µM | [10] 16.9 µM | [12] 11.2 µM | [13] 8.91 µM | [15] 10 µM | [16] 8.91 µM | [17] 10 µM | [19] 7.94 µM

CCCCCCCCCCCCCCNCCO
active: [1] 12.6 µM | [13] 4.47 µM | [15] 10 µM | [19] 4.47 µM
inactive: [3] | [20] | [7] | [8] | [9] | [10] | [12]

CCCCC1=NC2(CCCC2)C(=O)N1Cc1ccc(-c2ccccc2-c2nn[nH]n2)cc1
not listed: [3]
inactive: all other assays above

CCCCc1nc(Cl)c(CO)n1Cc1ccc(-c2ccccc2-c2nn[nH]n2)cc1
active: [1] 8.91 µM | [3] 12.6 µM | [10] 6.75 µM | [12] 12.6 µM | [17] 10 µM
inactive: [13]

NC(=O)C(=O)N/N=C/c1ccc([N+](=O)[O-])o1
not listed: [7] | [8] | [9] | [10] | [11] | [20]
inactive: all other assays above

C[C@@H](CN(C)C)CN1c2ccccc2Sc2ccccc21
not listed: [6] | [7] | [8] | [9]
inactive: all other assays above

CC1=C(C(=O)OC(C)C)C(c2cccc([N+](=O)[O-])c2)C(C(=O)OC2CN(C(c3ccccc3)c3ccccc3)C2)=C(N)N1 (centres undefined)
active: [1] 4.47 µM | [2] 7.08 µM | [3] 11.2 µM | [5] 10 µM | [6] 7.08 µM | [20] 7.57 µM | [7] 6.75 µM | [8] 7.57 µM | [9] 12 µM | [10] 6.75 µM | [11] 7.57 µM | [12] 6.31 µM | [13] 12.6 µM | [14] 8.91 µM | [15] 10 µM | [16] 8.91 µM | [17] 10 µM | [18] 4.47 µM | [19] 6.31 µM

O=C1[C@H]2CCCC[C@H]2C(=O)N1CCCCN1CCN(c2nsc3ccccc23)CC1
not listed: [4] | [6] | [13]
inactive: all other assays above

CCCCOc1cc(C(=O)NCCN(CC)CC)c2ccccc2n1
not listed: [6] | [9]
inactive: all other assays above

CC(C)(Oc1ccc(Cl)cc1)C(=O)O
not listed: [3] | [9]
inactive: all other assays above

CCN(CC)CCOC(=O)C(c1ccccc1)C1CCCCC1 (centres undefined)
not listed: [3] | [7] | [9] | [11] | [19]
inactive: all other assays above

CC(=O)N/N=C/c1ccc([N+](=O)[O-])o1
active: [1] 7.08 µM | [19] 7.94 µM
inactive: [2] | [20] | [7] | [8] | [9] | [11] | [14]

Cc1c(C(N)=O)cc([N+](=O)[O-])cc1[N+](=O)[O-]
not listed: [9] | [20]
inactive: all other assays above

CN(C)CC/C=C1\c2ccccc2Sc2ccc(Cl)cc21
active: [1] 11.2 µM | [3] 11.2 µM | [19] 8.91 µM
inactive: [20] | [8] | [16]

OC(CCN1CCCCC1)(c1ccccc1)c1ccccc1
active: [1] 11.2 µM | [3] 8.91 µM | [9] 16.9 µM | [13] 4.47 µM
inactive: [8] | [10] | [16]

CC/C(=C(/CC)c1ccc(O)cc1)c1ccc(O)cc1
not listed: [2] | [6] | [9] | [18] | [19]
inactive: all other assays above

CC(O)C(=O)O (centres undefined)
not listed: [3] | [9] | [11]
inactive: all other assays above

O=C(Nc1ccc(Oc2ccc(Cl)cc2)c(Cl)c1)c1cc(I)cc(I)c1O
active: [12] 0.158 µM
inactive: [2] | [3] | [4] | [5] | [20] | [7] | [8] | [10] | [14] | [18]

Oc1ccc(Cl)cc1Sc1cc(Cl)ccc1O
not listed: [1] | [7] | [9] | [11] | [12]
inactive: all other assays above

Oc1c(I)cc(I)c2cccnc12
inactive: [4]

O=C1OCCN1/N=C/c1ccc([N+](=O)[O-])o1
inactive: [4] | [20] | [7]

C[C@@H]1CN(CCCn2c3ccccc3c3ccccc32)C[C@H](C)N1
active: [1] 12.6 µM | [4] 11.2 µM | [6] 7.08 µM | [13] 11.2 µM | [15] 4.47 µM | [19] 11.2 µM
inactive: [20]

O=C(N/N=C/c1ccccc1O)c1ccncc1
active: [1] 4.47 µM | [4] 11.2 µM | [12] 8.91 µM | [14] 8.91 µM | [15] 8.91 µM | [16] 10 µM | [17] 8.91 µM | [18] 11.2 µM | [19] 5.01 µM

CC(C)=CCC1C(=O)N(c2ccccc2)N(c2ccccc2)C1=O
inactive: [4] | [8] | [14] | [15]
active: [11] 13.5 µM | [13] 11.2 µM

CCCCCCCCCCCCCCCC[N+](C)(C)CCN(Cc1ccc(OC)cc1)c1ncccn1
active: [6] 0.794 µM
inactive: [2] | [20] | [7] | [8] | [9] | [10] | [11] | [17] | [18]

CNCCC(Oc1ccccc1C)c1ccccc1 (centres undefined)
not listed: [1] | [7] | [9] | [11] | [12] | [14] | [15] | [18]
inactive: all other assays above

Cc1cccc(C)c1NC(=O)CN1CCN(CCCC(c2ccc(F)cc2)c2ccc(F)cc2)CC1
active: [1] 3.98 µM
not listed: [2] | [3] | [7] | [9] | [12] | [13]
inactive: all other assays above

O=C(CCCN1CCC(O)(c2ccc(Br)cc2)CC1)c1ccc(F)cc1
active: [3] 3.16 µM | [19] 3.55 µM
inactive: [8] | [10] | [18]

CCN(CC)CCOc1ccc(C(O)(Cc2ccc(Cl)cc2)c2ccc(C)cc2)cc1 (centres undefined)
active: [2] 11.2 µM | [11] 13.5 µM | [13] 7.94 µM | [15] 10 µM | [19] 11.2 µM

CCOC(=O)COc1ccc2c(C)c(CCN(CC)CC)c(=O)oc2c1Cl
not listed: [1] | [4] | [6] | [14] | [17] | [18]
inactive: all other assays above

CC(C)N=C(N)/N=C(\N)Nc1ccc(Cl)cc1
inactive: [3] | [4] | [20] | [14]
active: [6] 1 µM | [18] 0.708 µM

CN(C)CCOc1ccccc1Cc1ccccc1
active: [1] 1.78 µM | [13] 3.16 µM | [14] 7.94 µM | [19] 2.51 µM
inactive: [20] | [8]

CCOC(=O)/C=C(C)/C=C/C=C(C)/C=C/c1c(C)cc(OC)c(C)c1C
inactive: [20] | [7] | [8] | [9] | [10] | [11] | [13]

CN1CCN(CCCN2c3ccccc3Sc3ccc(S(=O)(=O)N(C)C)cc32)CC1
active: [2] 3.55 µM | [6] 3.98 µM | [12] 3.98 µM | [13] 3.98 µM
inactive: [5] | [20] | [7] | [8] | [10] | [17]

C=C(CC)C(=O)c1ccc(OCC(=O)O)c(Cl)c1Cl
inactive: [20] | [8] | [12]
active: [1] 12.6 µM | [15] 10 µM | [16] 12.6 µM | [17] 12.6 µM | [18] 4.47 µM | [19] 8.91 µM

CCCCCCCCCCOCC(O)CN (centres undefined)
inactive: [4] | [6] | [8] | [11] | [14] | [15] | [16] | [19]

C#C[C@]1(O)CC[C@H]2[C@@H]3CCc4cc(OC5CCCC5)ccc4[C@H]3CC[C@@]21C
not listed: [1] | [3] | [6] | [18]
inactive: all other assays above

Cc1ccc(O)c2ncccc12
not listed: [1] | [7] | [19]
inactive: all other assays above

CCN(CC)CCNC(=O)COc1ccc(Cl)cc1
inactive: [4] | [6] | [20] | [8] | [9] | [10] | [11] | [18]
active: [1] 12.6 µM

CN=C(NC#N)Nc1ccc(C2=NNC(=O)CC2C)cc1 (centres undefined)
inactive: [20] | [7] | [8] | [9] | [10] | [11]

CCN(CCCc1ccccc1)CCCc1ccccc1
active: [3] 3.55 µM
inactive: [4] | [6] | [20] | [8] | [12] | [15] | [16] | [17] | [18] | [19]

CCCOC(C(=O)OC1CCN(C)CC1)(c1ccccc1)c1ccccc1
inactive: [20] | [8]

CO/N=C1\CN(c2nc3c(cc2F)c(=O)c(C(=O)O)cn3C2CC2)CC1CN (centres undefined)
active: [6] 8.91 µM | [19] 7.94 µM

NC(CS)C(=O)O (centres undefined)
inactive: [5] | [20] | [8] | [10]
active: [3] 12.6 µM | [6] 10 µM | [19] 8.91 µM

CNCCC=C1c2ccccc2CCc2ccccc21
active: [3] 5.62 µM

Clc1ccc2c(c1)CCc1cccnc1C2=C1CCNCC1
inactive: [4] | [5] | [15] | [16] | [18]

Oc1ccc(O)cc1
inactive: [2] | [3] | [5] | [6] | [8]

CN(C(=O)CN(CCO)CC(=O)N(C)C(C)(C)Cc1ccccc1)C(C)(C)Cc1ccccc1
not listed: [1] | [2] | [7] | [9] | [12] | [13]
inactive: all other assays above

c1ccc(CNCCNCc2ccccc2)cc1
inactive: [6] | [20] | [8] | [16]
active: [13] 3.16 µM

O=c1c(-c2ccccc2)c1-c1ccccc1
active: [2] 10 µM | [16] 11.2 µM | [19] 8.91 µM

CN(C)C(=S)SC(=S)N(C)C
active: [1] 12.6 µM | [20] 7.57 µM | [13] 10 µM | [16] 11.2 µM | [18] 10 µM | [19] 10 µM

COC(=O)[C@H]1[C@H]2C[C@H]3c4[nH]c5ccccc5c4CCN3C[C@H]2CC[C@@H]1O
inactive: [20] | [7] | [8] | [9] | [10] | [11]
